From PubChem BioAssay (NCI)
“And” between values parts separate entries of the source, which are not always exact repeats. Equal entries are not always repeated. The panel holds about 83,000 compounds, 20% with a hit somewhere; the sample as a whole holds those more often.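 Plates (96-well) were seeded with cells, treated with compound at one concentration, and incubated for 48 hours before percent growth was determined.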 The source made the active and inactive calls. Rule for the calls: active = growth percent below 10; inactive = the rest.

Legend:
Assay in all cases: NCI-60 one-dose screen, 48 h (100 = growth as untreated, 0 = no growth, -100 = all killed)
Conditions in all cases: 10 µM unless noted
[1] = system: HCT-15 colon
[2] = system: HT29 colon
[3] = system: SNB-75 CNS
[4] = system: SNB-19 CNS
[5] = system: U251 CNS
[6] = system: PC-3 prostate
[7] = system: SK-MEL-5 melanoma
[8] = system: UACC-62 melanoma
[9] = system: LOX IMVI melanoma
[10] = system: SK-MEL-28 melanoma
[11] = system: SK-MEL-2 melanoma
[12] = system: EKVX NSCLC
[13] = system: SN12C renal
[14] = system: UO-31 renal
[15] = system: TK-10 renal
[16] = system: ACHN renal
[17] = system: CAKI-1 renal
[18] = system: A498 renal
[19] = system: CCRF-CEM leukemia
[20] = system: MOLT-4 leukemia

Measured: growth

COc1ccc(-c2c[nH]c(C(=O)O)c2-c2cc(OC)c(OC)c(OC)c2)cc1
inactive: [1] 31.7% | [2] 14.7% | [4] 41.3% | [5] 49.5% | [6] 32.8% | [7] 19.2% | [8] 37.7% | [9] 47.2% | [10] 61.7% | [11] 49.2% | [12] 63.3% | [13] 43.9% | [14] 31.9% | [15] 63.3% | [16] 38.4% | [17] 29.8% | [19] 42.2% | [20] 56.4%
active: [3] -15.5% | [18] -14.5%

CCCCC(NC(=O)CN1C(=O)/C(=C/C(C)=C/c2ccccc2)SC1=S)C(=O)O (stereo not given)
inactive: [1] 108% | [2] 120% | [3] 98.7% | [4] 95.7% | [5] 110% | [6] 107% | [7] 101% | [8] 92.7% | [9] 94.7% | [10] 104% | [11] 113% | [12] 98.6% | [13] 95.5% | [14] 82.9% | [15] 104% | [16] 97.2% | [17] 89.2% | [18] 68% | [19] 105% | [20] 118%

Cc1nnc(NS(=O)(=O)c2ccc(N=Nc3ccc(N)nc3N)cc2)s1
inactive: [1] 99.7% and 107% | [2] 108% and 104% | [3] 92% and 89.6% | [4] 100% and 112% | [5] 105% and 106% | [6] 93.8% and 98.2% | [7] 117% | [8] 97% and 111% | [9] 93.2% and 101% | [10] 111% and 116% | [11] 104% and 116% | [12] 104% and 105% | [13] 92.3% and 105% | [14] 76.1% and 80.1% | [15] 112% and 111% | [16] 103% and 110% | [17] 98% and 96% | [18] 99.7% and 123% | [19] 100% and 105% | [20] 102% and 96.3%

O=C1c2cc3c(cc2-c2c1c1ccc(Cl)cc1c(=O)n2CCCn1ccnc1)OCO3
inactive: [4] 17.3% | [6] 19.9% | [10] 15.5% | [11] 31.1% | [12] 42.4% | [13] 12.6% | [15] 46.3%
active: [1] 7.3% | [2] -62.9% | [3] 0.456% | [5] -33.1% | [7] -93% | [8] -57.7% | [9] -76.8% | [14] -7.59% | [16] -19% | [17] 9.62% | [18] -12.9% | [19] 3.44% | [20] -28.2%

COc1ccc(C/C(C)=C(/c2ccc(OCCN3CCCC3)cc2)c2ccc(OC(=O)NCc3ccccc3)cc2)cc1
inactive: [1] 61.4% | [2] 18.6% | [3] 71.1% | [4] 85.6% | [5] 67.1% | [6] 67.3% | [7] 77.8% | [8] 84.8% | [9] 84.4% | [10] 84.7% | [11] 104% | [12] 87.5% | [13] 91.9% | [14] 59.9% | [15] 92.8% | [16] 89.7% | [17] 97.7% | [18] 107% | [19] 47.3% | [20] 40%

Cn1ccnc1CN1CCSC(C(=O)Nc2ccccc2)C1 (stereo not given)
inactive: [1] 95.4% | [2] 95.1% | [3] 79.5% | [4] 93% | [5] 93.1% | [6] 92.3% | [7] 95.4% | [8] 87.7% | [9] 98.7% | [10] 100% | [11] 102% | [12] 106% | [13] 91.4% | [14] 89.2% | [15] 101% | [16] 93.2% | [17] 89.2% | [18] 97% | [19] 80.9% | [20] 94.3%

Cc1ccc(Cc2cnc(NC(=O)c3cc(C)oc3C)s2)cc1
inactive: [1] 39.1% | [2] 51.3% | [3] 76.6% | [4] 84.2% | [5] 66.9% | [6] 72.8% | [7] 93.6% | [8] 47.6% | [9] 68.9% | [10] 81.3% | [11] 85.6% | [12] 57.4% | [13] 86.9% | [14] 61.2% | [15] 63.6% | [16] 70.4% | [17] 38.4% | [18] 84.4% | [19] 70.8% | [20] 60.2%

CCN(CC)/C([O-])=c1\cccc\c1=C1\N=C(c2ccccc2)N=C1[n+]1ccc(-c2ccccc2)cc1
inactive: [1] 101% | [2] 106% | [3] 93.7% | [4] 99.5% | [5] 97.7% | [6] 92.8% | [7] 93.8% | [8] 93.6% | [9] 91.6% | [10] 106% | [11] 78.1% | [12] 93.4% | [13] 89.5% | [14] 37.1% | [15] 102% | [16] 95.8% | [17] 99.9% | [18] 96% | [19] 84.6% | [20] 88%

CC12OC(CC(O)C1O)n1c3ccccc3c3c4c(c5c6ccccc6n2c5c31)C(=O)N(CCN1CCOCC1)C4=O (stereo not given)
active: [1] 9.81% | [2] 2.31% | [3] -5.19% | [4] 8.99% | [5] 3.67% | [6] 7.32% | [7] -44.5% | [8] -52% | [9] -61.1% | [14] -9.86% | [15] -11.1% | [16] -59.7% | [17] 2.22% | [18] -15.3% | [20] 3.59%
inactive: [10] 34.6% | [11] 12.6% | [12] 32% | [13] 10.3% | [19] 16.4%

Cc1ccc2nc3ccccc3c(NCc3ccc(Cl)cc3)c2c1
inactive: [1] 14.5% | [3] 66.5% | [4] 50.3% | [5] 25.1% | [6] 39.1% | [7] 54% | [8] 74% | [10] 75.5% | [11] 102% | [12] 55.4% | [13] 39.6% | [14] 24.5% | [15] 82.4% | [16] 33.3% | [17] 45.7% | [18] 13% | [19] 18.2%
active: [2] 5.35% | [9] -57.1% | [20] 0.0972%

CCn1cc(C(=O)NN=C2CCCC2)c(=O)c2ccc(C)nc21
inactive: [1] 96.6% | [2] 96.9% | [3] 86.1% | [4] 96.6% | [5] 96.5% | [6] 85.6% | [7] 92.8% | [8] 78.6% | [9] 98.1% | [10] 90.9% | [11] 96.5% | [12] 88.8% | [13] 81% | [14] 81.3% | [15] 100% | [16] 86.6% | [17] 84.2% | [18] 66.7% | [19] 89.7% | [20] 100%

COc1cc(-c2nc(SCCC(C)C)nc(Nc3ccc(F)cc3)c2C#N)cc(OC)c1OC
inactive: [1] 88.8% | [2] 55% | [3] 30.8% | [4] 45.5% | [5] 29.7% | [6] 75.9% | [7] 97.6% | [8] 80.5% | [9] 79.2% | [10] 104% | [11] 101% | [12] 85% | [13] 64.6% | [14] 64.6% | [15] 41.4% | [16] 34.1% | [17] 49.6% | [18] 62.5% | [19] 91.4% | [20] 83.4%

CN(C)C1CCN(C(=O)c2ccc(NC(=O)Nc3ccc(-c4nc(N5CCOCC5)c5cccn5n4)cc3)cc2)CC1
inactive: [1] 40.5% | [17] 69.6% | [19] 10.5%
active: [2] 6.06% | [3] -40.5% | [4] 3% | [5] 5.17% | [6] 3.69% | [7] -63.6% | [8] -43.5% | [9] -2.24% | [10] -22.4% | [11] -7.66% | [12] -15% | [13] 4.15% | [14] 8.27% | [15] -20.9% | [16] 2.19% | [18] -54.9% | [20] 0.188%

Cc1ccc(NC(=O)c2sc3nc(C)c(C(=O)c4ccccc4)cc3c2N)cc1
active: [18] 4.97%
inactive: [1] 83.1% | [2] 102% | [3] 70.7% | [4] 83.3% | [5] 88.5% | [6] 92.2% | [7] 94.1% | [8] 79.5% | [9] 94.9% | [10] 92% | [11] 93.8% | [12] 72.4% | [13] 95.8% | [14] 89.4% | [15] 99.5% | [16] 92.8% | [17] 76.1% | [19] 94.3% | [20] 104%
